This passage reports growth inhibition results from PubChem BioAssay (NCI).

SMILES strings stand for the structures. Compounds without any hit were thinned out: in the full panel of roughly 79,000, 15% have a hit. Unmarked numbers belong to inactive results. Calls of active or inactive are those of the source. Cut-off read from the data, not from the text of the source: active = growth inhibition above about 70%; inactive = the rest.

A short description of experiment [1]: NCI Yeast Anticancer Drug Screen. Data for the rad50 strain (AID 155).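 Note: 0% = growth of vehicle-only cultures of the same strain.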 The settings on record: S. cerevisiae rad50 strain growth inhibition, stronger effect = higher value. A digest of the protocol:
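Relative growth inhibition (compound vs vehicle) was measured in yeast with a defined repair-gene alteration.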

Experiment [2] can be described thus: NCI Yeast Anticancer Drug Screen. Data for the mec2-1 strain (AID 157). The settings on record: S. cerevisiae mec2-1 strain, stronger effect = higher value. In outline: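 Yeast mec2-1 mutant treated with compound. Readout: growth inhibition vs vehicle controls.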
Experiment [3] is described as follows: NCI Yeast Anticancer Drug Screen. Data for the sgs1 mgt1 strain (AID 161).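 Note: 0% = growth of cultures given vehicle only.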 The settings on record: S. cerevisiae sgs1 mgt1 strain, stronger effect = higher value. In outline: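 Read-out: growth inhibition vs vehicle controls. Cells: mutant yeast strain deficient in DNA damage repair.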
A short description of experiment [4]: NCI Yeast Anticancer Drug Screen. Data for the cln2 rad14 strain (AID 165).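 Note: 0% = growth equal to vehicle treated cultures.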 The conditions noted are these: S. cerevisiae cln2 rad14 strain, stronger effect = higher value. A digest of the protocol:
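cln2 rad14 yeast strain; compound exposure; growth inhibition read vs vehicle controls.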

The nature of experiment [5]: NCI Yeast Anticancer Drug Screen. Data for the bub3 strain (AID 167). The settings on record: S. cerevisiae bub3 mutant strain, stronger effect = higher value. In outline:
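Screening used yeast with an engineered genetic alteration affecting cell cycle control. Compound-exposed cultures were compared with vehicle cultures, and reduced growth was taken as inhibition.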

The nature of experiment [6]: NCI Yeast Anticancer Drug Screen. Data for the mlh1 rad18 strain (AID 175). The conditions noted are these: S. cerevisiae mlh1 rad18 strain growth inhibition, stronger effect = higher value. A digest of the protocol:
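Yeast w/ defined DNA-repair lesions; compound exposure; growth vs vehicle controls → % inhibition.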

[7] abbreviates: at 5.0 µM (retest, dose inferred, filed as 0.5).
Where [8] appears, read: at 50.0 µM (retest, dose inferred, filed as 5.0).

`Cc1cc(Br)c(NC(=O)CBr)cc1C`: the growth inhibition was -1% in experiment [1] (setting [7]); 95% (active) in experiment [1] (setting [8]); 42.3% in experiment [1] (at 50.0 µM); -3% in experiment [2] (setting [7]); 97% (active) in experiment [2] (setting [8]); 73.3% (active) in experiment [2] (at 50.0 µM). For the same compound, the growth inhibition in experiment [3] (setting [7]) is -1%; in experiment [3] (setting [8]), 97% (active); in experiment [3] (at 50.0 µM), 72% (active); in experiment [4] (setting [7]), -2%; in experiment [4] (setting [8]), 94% (active); in experiment [4] (at 50.0 µM), 46.9%. Further, the growth inhibition was -1% in experiment [5] (setting [7]); 96% (active) in experiment [5] (setting [8]); 40.5% in experiment [5] (at 50.0 µM); -2% in experiment [6] (setting [7]); 96% (active) in experiment [6] (setting [8]); 81.5% (active) in experiment [6] (at 50.0 µM).

As for `COc1cc(C2C(C(=O)Nc3ccc(Cl)c(Cl)c3)=C(C)NC(C)=C2C(=O)Nc2ccc(Cl)c(Cl)c2)ccc1O`, the growth inhibition in experiment [1] (setting [7]) is 19%; in experiment [1] (setting [8]) it was 19%; in experiment [1] (at 50.0 µM), 91% (active); in experiment [2] (setting [7]) it was -4%; in experiment [2] (setting [8]), -4%; in experiment [2] (at 50.0 µM), 90.6% (active). The growth inhibition in experiment [3] (setting [7]) was 2%; in experiment [3] (setting [8]) it was 2%; in experiment [3] (at 50.0 µM) it was 88.7% (active); in experiment [4] (setting [7]), 7%; in experiment [4] (setting [8]) it was 7%; in experiment [4] (at 50.0 µM) it was 88.8% (active). In addition, the growth inhibition was 13% in experiment [5] (setting [7]); 13% in experiment [5] (setting [8]); 91.2% (active) in experiment [5] (at 50.0 µM); 8% in experiment [6] (setting [7]); 8% in experiment [6] (setting [8]); 89.5% (active) in experiment [6] (at 50.0 µM).

`CC(=O)Nc1ccc(-c2nnc(SCC(=O)Nc3ccc(Cl)cc3Cl)o2)cc1`: the growth inhibition is 1% in experiment [1] (setting [7]); 30% in experiment [1] (setting [8]); 89.4% (active) in experiment [1] (at 50.0 µM); -4% in experiment [2] (setting [7]); 10% in experiment [2] (setting [8]); 97.4% (active) in experiment [2] (at 50.0 µM). Also, the growth inhibition was 2% in experiment [3] (setting [7]); 8% in experiment [3] (setting [8]); 94.9% (active) in experiment [3] (at 50.0 µM); 8% in experiment [4] (setting [7]); 29% in experiment [4] (setting [8]); 86.4% (active) in experiment [4] (at 50.0 µM). Moreover, the growth inhibition is -3% in experiment [5] (setting [7]); 22% in experiment [5] (setting [8]); 97.7% (active) in experiment [5] (at 50.0 µM); 7% in experiment [6] (setting [7]); 28% in experiment [6] (setting [8]); 94.7% (active) in experiment [6] (at 50.0 µM).

In the case of `CSc1ccc(/C=C2/C[N+](C)(C)C/C(=C/c3ccc(SC)cc3)C2=O)cc1`, the growth inhibition in experiment [1] (setting [7]) was 41%; in experiment [1] (setting [8]), 41%; in experiment [1] (at 50.0 µM), 90.6% (active); in experiment [2] (setting [7]) it was 22%; in experiment [2] (setting [8]) it was 22%; in experiment [2] (at 50.0 µM) it was 90.7% (active). Besides, the growth inhibition in experiment [3] (setting [7]) is 34%; in experiment [3] (setting [8]) it was 34%; in experiment [3] (at 50.0 µM) it was 87.3% (active); in experiment [4] (setting [7]) it was 20%; in experiment [4] (setting [8]), 20%; in experiment [4] (at 50.0 µM) it was 86.5% (active). In addition, the growth inhibition in experiment [5] (setting [7]) was 6%; in experiment [5] (setting [8]) it was 6%; in experiment [5] (at 50.0 µM), 90.2% (active); in experiment [6] (setting [7]) it was 32%; in experiment [6] (setting [8]), 32%; in experiment [6] (at 50.0 µM) it was 86.7% (active).

As for `CC(=O)N1c2ccccc2Sc2c1ccc1ccccc21`, the growth inhibition was 10% in experiment [1] (setting [7]); 94% (active) in experiment [1] (setting [8]); 96% (active) in experiment [1] (at 50.0 µM); 5% in experiment [2] (setting [7]); 95% (active) in experiment [2] (setting [8]); 96.8% (active) in experiment [2] (at 50.0 µM). Besides, the growth inhibition in experiment [3] (setting [7]) is 11%; in experiment [3] (setting [8]), 94% (active); in experiment [3] (at 50.0 µM), 96.5% (active); in experiment [4] (setting [7]) it was 1%; in experiment [4] (setting [8]), 94% (active); in experiment [4] (at 50.0 µM) it was 95% (active). In addition, the growth inhibition was 6% in experiment [5] (setting [7]); 93% (active) in experiment [5] (setting [8]); 94.3% (active) in experiment [5] (at 50.0 µM); 2% in experiment [6] (setting [7]); 92% (active) in experiment [6] (setting [8]); 96.7% (active) in experiment [6] (at 50.0 µM).

In the case of `Cc1nc(Nc2ccc(Cl)cc2)sc1C(=O)NNC(=O)C(=O)NN`, the growth inhibition was 3% in experiment [1] (setting [7]); 3% in experiment [1] (setting [8]); 80.5% (active) in experiment [1] (at 50.0 µM); -19% in experiment [2] (setting [7]); -8% in experiment [2] (setting [8]); 59.5% in experiment [2] (at 50.0 µM). Besides, the growth inhibition in experiment [3] (setting [7]) was -13%; in experiment [3] (setting [8]), 9%; in experiment [3] (at 50.0 µM), 61.8%; in experiment [4] (setting [7]), -31%; in experiment [4] (setting [8]), -10%; in experiment [4] (at 50.0 µM), 64.5%. The growth inhibition was -26% in experiment [5] (setting [7]); -5% in experiment [5] (setting [8]); 41.1% in experiment [5] (at 50.0 µM); -45% in experiment [6] (setting [7]); -32% in experiment [6] (setting [8]); 69.5% in experiment [6] (at 50.0 µM).

For the compound `Cc1c(CCCl)c(N=[N+]=[N-])n2c(nc3ccccc32)c1C#N`, the growth inhibition in experiment [1] (setting [7]) is 31%; in experiment [1] (setting [8]), 46%; in experiment [1] (at 50.0 µM), 83.8% (active); in experiment [2] (setting [7]), 27%; in experiment [2] (setting [8]), 45%; in experiment [2] (at 50.0 µM) it was 71.2% (active). The growth inhibition in experiment [3] (setting [7]) is 23%; in experiment [3] (setting [8]), 51%; in experiment [3] (at 50.0 µM) it was 56.6%; in experiment [4] (setting [7]), 20%; in experiment [4] (setting [8]) it was 34%; in experiment [4] (at 50.0 µM), 63.4%. Further, the growth inhibition in experiment [5] (setting [7]) is 23%; in experiment [5] (setting [8]), 57%; in experiment [5] (at 50.0 µM) it was 78.2% (active); in experiment [6] (setting [7]), 28%; in experiment [6] (setting [8]), 48%; in experiment [6] (at 50.0 µM), 56.5%.
